Data taken from PubChem BioAssay (NCATS).
“And” between values parts separate entries of the source, which are not always exact repeats. Equal values may be shown once. Results filed as inconclusive are left out. The source made the active and inactive calls. The call rests on the fitted dose curve; in most records, active means well fitted inhibition curve with a large enough effect; inconclusive means small, poorly fitted or top-dose-only effect; inactive means flat fitted curve, though single readings scatter.

What was measured:
CRL-7250 = normal cell line; test: Cytotoxic Profiling of Annotated Libraries Using Quantitative High-Throughput Screening (AID 1296008); settings: Five cell lines viability, CellTiter-Glo ATP luminescence, 48-72 h; max response: hits give low values; further: potency means the concentration at half of the fitted maximal effect
Procedure, shortened: (§1)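 Cells exposed to compounds for 48 or 72 hr at 37 degrees Celsius. Viability read as ATP-coupled luminescence with CellTiter-Glo after 10 min at room temperature.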

HEK293 = test: as above; settings: Five cell lines viability, CellTiter-Glo ATP luminescence, 48-72 h; max response: hits give low values
Procedure, shortened: as §1

HaCat [1] = test: as above; settings: Five cell lines viability, CellTiter-Glo ATP luminescence, 48-72 h; max response: hits give low values
Procedure, shortened: as §1

KB-3-1 = test: as above; settings: Five cell lines viability, CellTiter-Glo ATP luminescence, 48-72 h; max response: hits give low values
Procedure, shortened: as §1

NIH3T3 = test: as above; settings: Five cell lines viability, CellTiter-Glo ATP luminescence, 48-72 h; max response: hits give low values
Procedure, shortened: as §1

HEK293T = test: qHTS assay to identify novel small-molecules to repurpose for Merkel cell carcinoma treatment (AID 1296009); settings: MCC and control cell lines, CellTiter-Glo viability, 72 h; at 44.8 µM (top of the series) unless noted
Procedure, shortened: (§2)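 Dose-response viability screen; 72 hr exposure at 37 degree celsius; CellTiter-Glo added, 10 min room temperature, luminescence read; RLUs scaled between no-cell and DMSO wells.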

MCC-13 = test: as above; settings: MCC and control cell lines, CellTiter-Glo viability, 72 h; series mostly up to 46 µM
Procedure, shortened: as §2

MCC-26 = test: as above; settings: MCC and control cell lines, CellTiter-Glo viability, 72 h; series mostly up to 46 µM
Procedure, shortened: as §2

MKL-1 = test: as above; settings: MCC and control cell lines, CellTiter-Glo viability, 72 h; series mostly up to 46 µM
Procedure, shortened: as §2

HACAT [2] = test: as above; settings: MCC and control cell lines, CellTiter-Glo viability, 72 h; at 44.8 µM (top of the series) unless noted
Procedure, shortened: as §2
Further: nearly all actives have a fitted effect of over 60% in size.
On the % scale 0 is the no-effect control and ±100 the full control effect.

Nc1ccc(S(=O)(=O)Nc2ccc(Cl)nn2)cc1
inactive: max response (CRL-7250) -2.16% | outcome (HEK293) | max response (HaCat [1]) 0.946% | max response (KB-3-1) 14.3% and -6.92% | max response (NIH3T3) 1.13% | outcome (HEK293T) | Potency (MCC-13) | Potency (MCC-26) | Potency (MKL-1)

CC12CCC(CC1)C(C)(C)O2
inactive: max response (CRL-7250) 3.08% | outcome (HEK293) | max response (HaCat [1]) -2.38% | max response (KB-3-1) -7.48% | outcome (NIH3T3) | outcome (HEK293T) | Potency (MCC-13) | Potency (MCC-26) | Potency (MKL-1)

Cc1cc(O)cc2c1O[C@](C)(CCC[C@H](C)CCC[C@H](C)CCCC(C)C)CC2
inactive: max response (CRL-7250) -1.48% | max response (HEK293) 2.12% | outcome (HaCat [1]) | max response (KB-3-1) -4.01% and 1.69% | outcome (NIH3T3) | outcome (HACAT [2]) | Potency (MCC-13) | Potency (MCC-26) | Potency (MKL-1)

O=C(O)c1ccccc1O
inactive: max response (CRL-7250) 0.122% | outcome (HEK293) | max response (HaCat [1]) 2.15% | max response (KB-3-1) 7.74% and -13.4% | outcome (NIH3T3) | outcome (HEK293T) | Potency (MCC-13) | Potency (MCC-26) | Potency (MKL-1)

O=C(O)c1ccccc1-c1ccc(C(F)(F)F)cc1
inactive: outcome (CRL-7250) | outcome (HEK293) | outcome (HaCat [1]) | max response (KB-3-1) -5.64% | max response (NIH3T3) -3.57% | outcome (HACAT [2]) | outcome (HEK293T) | Potency (MCC-13) | Potency (MCC-26) | Potency (MKL-1)

NC1CCN(c2cccc(Cl)n2)CC1
inactive: max response (CRL-7250) 0.115% | max response (HEK293) -9.08% | outcome (HaCat [1]) | max response (KB-3-1) 2% | outcome (NIH3T3) | outcome (HACAT [2]) | Potency (MCC-13) | Potency (MCC-26) | Potency (MKL-1)

CC1(C)S[C@@H]2[C@H](NC(=O)Cc3ccccc3)C(=O)N2[C@H]1C(=O)O (tested in a mixture with another compound)
inactive: outcome (CRL-7250) | outcome (HEK293) | max response (HaCat [1]) -1.15% | max response (KB-3-1) 9.18% | outcome (NIH3T3) | outcome (HEK293T) | Potency (MCC-13) | Potency (MCC-26) | Potency (MKL-1)

C[C@H]1O[C@@H](n2cc(F)c(=O)[nH]c2=O)[C@H](O)[C@@H]1O
active: Potency (HaCat [1]) 10.6 µM
inactive: max response (CRL-7250) -5.52% | outcome (HEK293) | max response (KB-3-1) -0.506% | max response (NIH3T3) -23.8% | outcome (HEK293T) | Potency (MCC-13) | Potency (MCC-26) | Potency (MKL-1)

CN1[C@@H]2CC[C@H]1CC(OC(=O)C(O)c1ccccc1)C2 (stereo partly drawn)
inactive: max response (CRL-7250) 1.28% | max response (HEK293) -8.16% | outcome (HaCat [1]) | max response (KB-3-1) 3.38% and -1.31% and -10.9% | outcome (NIH3T3) | outcome (HACAT [2]) | Potency (MCC-13) | Potency (MCC-26) | Potency (MKL-1)

CCCCN(CCCC)CCCOC(=O)c1ccc(N)cc1
inactive: outcome (CRL-7250) | outcome (HEK293) | max response (HaCat [1]) -1.28% | max response (KB-3-1) -15.2% | outcome (NIH3T3) | outcome (HEK293T) | Potency (MCC-13) | Potency (MCC-26) | Potency (MKL-1)

O=c1cc(CO)occ1O
inactive: max response (CRL-7250) -3.51% | outcome (HEK293) | max response (HaCat [1]) 2.79% | max response (KB-3-1) 1.74% and -12.5% | max response (NIH3T3) -2.71% | outcome (HEK293T) | Potency (MCC-13) | Potency (MCC-26) | Potency (MKL-1)

C[C@]12CC[C@@H]3c4ccc(O)cc4CC[C@H]3[C@@H]1CCC2=O
inactive: outcome (CRL-7250) | outcome (HEK293) | max response (HaCat [1]) 3.4% | max response (KB-3-1) 23.7% | max response (NIH3T3) 0.542% | outcome (HEK293T) | Potency (MCC-13) | Potency (MCC-26) | Potency (MKL-1)

C[C@@H]1CCN(C(=O)[C@H](CCCN=C(N)N)NS(=O)(=O)c2cccc3c2NC[C@H](C)C3)[C@@H](C(=O)O)C1
inactive: max response (CRL-7250) 0.468% | outcome (HEK293) | max response (HaCat [1]) 0.409% | max response (KB-3-1) 1.81% | outcome (NIH3T3) | outcome (HEK293T) | Potency (MCC-13) | Potency (MCC-26) | Potency (MKL-1)

COc1cc(C)c(Cc2cnc(N)nc2N)cc1OC
inactive: max response (CRL-7250) 0.178% | outcome (HEK293) | outcome (HaCat [1]) | max response (KB-3-1) 7.84% | max response (NIH3T3) 0.338% | outcome (HACAT [2]) | outcome (HEK293T) | Potency (MCC-13) | Potency (MCC-26) | Potency (MKL-1)

CC(COc1ccccc1)NC(C)C(O)c1ccc(O)cc1 (stereo not drawn)
inactive: max response (CRL-7250) -14.7% | outcome (HEK293) | max response (HaCat [1]) -5.97% | max response (KB-3-1) 15.9% | outcome (NIH3T3) | outcome (HEK293T) | Potency (MCC-13) | Potency (MCC-26) | Potency (MKL-1)

COc1cc(C(=O)N2CCOCC2)cc(OC)c1OC
inactive: max response (CRL-7250) 0.938% | max response (HEK293) 1.96% | outcome (HaCat [1]) | max response (KB-3-1) 4.09% and 1.86% | outcome (NIH3T3) | outcome (HACAT [2]) | Potency (MCC-13) | Potency (MCC-26) | Potency (MKL-1)

O=C1N=C(O)CN1/N=C/c1ccc(-c2ccc([N+](=O)[O-])cc2)o1
inactive: outcome (CRL-7250) | max response (HEK293) -11.3% | outcome (HaCat [1]) | max response (KB-3-1) 4.36% | max response (NIH3T3) -4.3% | outcome (HACAT [2]) | Potency (MCC-13) | Potency (MCC-26) | Potency (MKL-1)

C[C@H](NC(CCc1ccccc1)C(=O)O)C(=O)N1CCC[C@H]1C(=O)O (stereo partly drawn)
inactive: outcome (CRL-7250) | max response (HEK293) 3.49% | outcome (HaCat [1]) | max response (KB-3-1) -16.2% | max response (NIH3T3) 1.23% | outcome (HACAT [2]) | Potency (MCC-13) | Potency (MCC-26) | Potency (MKL-1)

O=C(O)COc1nn(Cc2ccccc2)c2ccccc12
inactive: max response (CRL-7250) -2.07% | outcome (HEK293) | outcome (HaCat [1]) | max response (KB-3-1) -3.25% | max response (NIH3T3) 2.16% | outcome (HACAT [2]) | outcome (HEK293T) | Potency (MCC-13) | Potency (MCC-26) | Potency (MKL-1)

CC1CC(OC(=O)C(O)c2ccccc2)CC(C)(C)N1C (stereo not drawn)
inactive: max response (CRL-7250) -13.8% | outcome (HEK293) | max response (HaCat [1]) 1.05% | max response (KB-3-1) 1.03% and 0.565% | outcome (NIH3T3) | outcome (HEK293T) | Potency (MCC-13) | Potency (MCC-26) | Potency (MKL-1)

C[C@H](N)[C@H](O)c1cccc(O)c1
inactive: max response (CRL-7250) -3.27% | outcome (HEK293) | outcome (HaCat [1]) | max response (KB-3-1) 1.71% | max response (NIH3T3) 1.91% | outcome (HACAT [2]) | outcome (HEK293T) | Potency (MCC-13) | Potency (MCC-26) | Potency (MKL-1)

CCCCOC(=O)c1ccc(O)cc1
inactive: max response (CRL-7250) 0.245% | outcome (HEK293) | outcome (HaCat [1]) | max response (KB-3-1) 0.659% | max response (NIH3T3) -12.6% | outcome (HACAT [2]) | outcome (HEK293T) | Potency (MCC-13) | Potency (MCC-26) | Potency (MKL-1)

COc1ccc2cc1Oc1cc3c(cc1OC)CC[N+](C)(C)[C@H]3Cc1ccc(cc1)Oc1c(OC)c(OC)cc3c1[C@@H](C2)[N+](C)(C)CC3
inactive: outcome (CRL-7250) | outcome (HEK293) | max response (HaCat [1]) 0.882% | max response (KB-3-1) 0.968% | outcome (NIH3T3) | outcome (HEK293T) | Potency (MCC-13) | Potency (MCC-26) | Potency (MKL-1)

Cc1cccc(C)c1NC(=O)CN(CC(=O)O)CC(=O)O
inactive: max response (CRL-7250) 0.46% | outcome (HEK293) | outcome (HaCat [1]) | max response (KB-3-1) 2.9% | max response (NIH3T3) -7.57% | outcome (HACAT [2]) | outcome (HEK293T) | Potency (MCC-13) | Potency (MCC-26) | Potency (MKL-1)

Oc1cccc(O)c1
inactive: max response (CRL-7250) -6.09% | outcome (HEK293) | outcome (HaCat [1]) | max response (KB-3-1) -21.4% | outcome (NIH3T3) | outcome (HACAT [2]) | outcome (HEK293T) | Potency (MCC-13) | Potency (MCC-26) | Potency (MKL-1)

NC(=O)NNc1ccccc1
inactive: max response (CRL-7250) 2.83% | max response (HEK293) 0.574% | max response (HaCat [1]) -7.26% | max response (KB-3-1) 13.6% and -2.9% | max response (NIH3T3) -2.02% | Potency (MCC-13) | Potency (MCC-26) | Potency (MKL-1)

O=C(O)c1ccccn1
inactive: max response (CRL-7250) -6.73% | outcome (HEK293) | outcome (HaCat [1]) | outcome (NIH3T3) | outcome (HACAT [2]) | outcome (HEK293T) | Potency (MCC-13) | Potency (MCC-26) | Potency (MKL-1)

Cc1ccc2nc(N)[nH]c(=O)c2c1Sc1ccncc1
inactive: max response (CRL-7250) -27% and -23.5% | Potency (MCC-26) | Potency (MKL-1)
active: Potency (HEK293) 8.2 µM | Potency (HaCat [1]) 1.33 µM and 2.59 µM | Potency (NIH3T3) 2.37 µM and 6.51 µM

COc1ccc(S(=O)(=O)Nc2nnc(CC(C)C)s2)cc1
inactive: max response (CRL-7250) 0.202% | max response (HEK293) -9.93% | max response (HaCat [1]) -5.69% | max response (KB-3-1) -8.69% and 6.78% | max response (NIH3T3) -3.07% | Potency (MCC-13) | Potency (MCC-26) | Potency (MKL-1)
